The values that follow come from PubChem BioAssay AID1671192 (National Center for Advancing Translational Sciences (NCATS), 2021).

Results filed as inconclusive are left out. Unmarked numbers belong to inactive results. The call rests on the fitted dose curve; in most records, active means well fitted curve in the direction sought with a large enough effect; inconclusive means small, poorly fitted or top-dose-only effect, or another doubt; inactive means no such curve, though single readings can be large or run the other way.

Sequence of Polyunsaturated fatty acid lipoxygenase ALOX15 (Homo sapiens) (P16050 whole entry, looked up): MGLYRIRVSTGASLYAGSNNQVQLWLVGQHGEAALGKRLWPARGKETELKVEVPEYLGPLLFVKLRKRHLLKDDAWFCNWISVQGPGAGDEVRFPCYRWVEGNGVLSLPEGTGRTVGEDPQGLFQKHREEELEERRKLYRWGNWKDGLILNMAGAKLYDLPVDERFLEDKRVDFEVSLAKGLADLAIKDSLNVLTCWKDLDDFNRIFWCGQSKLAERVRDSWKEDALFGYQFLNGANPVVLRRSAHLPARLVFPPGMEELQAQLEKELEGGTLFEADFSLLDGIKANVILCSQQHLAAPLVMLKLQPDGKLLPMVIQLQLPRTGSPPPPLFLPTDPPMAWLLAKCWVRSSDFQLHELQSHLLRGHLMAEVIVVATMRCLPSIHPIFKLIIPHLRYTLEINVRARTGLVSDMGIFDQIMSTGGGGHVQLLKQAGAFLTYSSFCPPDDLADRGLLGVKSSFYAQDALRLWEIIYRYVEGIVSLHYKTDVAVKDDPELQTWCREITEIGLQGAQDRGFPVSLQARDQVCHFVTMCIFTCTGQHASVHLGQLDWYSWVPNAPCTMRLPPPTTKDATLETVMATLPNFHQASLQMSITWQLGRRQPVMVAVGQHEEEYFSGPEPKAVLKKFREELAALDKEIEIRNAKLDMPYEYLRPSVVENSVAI

This test deals with Polyunsaturated fatty acid lipoxygenase ALOX15 (Homo sapiens) (UniProt P16050). In words: Counterscreen qHTS for inhibitors of human arachidonate 12S-lipoxygenase (ALOX12): ALOX15 Assay. Further: 0% is about no effect. The note with it: purified ALOX15 enzyme activity; series mostly up to 233 µM; activity change, negative = inhibition: at the top concentration. The source says:
Assay Provider: Theodore R. Holman Ph.D.
University of California, Santa Cruz, California
Human lipoxygenase 12hLO is a member of the closely related lipoxygenase family of enzymes which catalyze the site-specific oxidation of arachidonic acid to various hormone precursor molecules and as such is a candidate for drug development in a variety of disease areas, such as cancer and inflammation. Inhibition of 12hLO activity was screened by utilizing arachidonic acid as a substrate. The extent of hydroperoxide product formation was measured by a secondary chromogenic reaction in which xylenol orange (XO, Sigma-Aldrich, cat. number 39,818-7) reacts with the ferric ions produced from the reaction between the hydroperoxide and ferrous ions. The Fe (III)-XO complex is characterized with red-shifted absorbance at 560 nm. A purified preparation of human 12hLO was supplied by Dr. Holman laboratory, University of California, Santa Cruz.
An assay against arachidonate 15-lipoxygenase (ALOX15) was developed to assess selective inhibition against ALOX12. Desired compounds would show potent inhibition against ALOX12 and minimal to no inhibition against ALOX15.
SEQUENCE No. (e.g., 1, 2, 3, etc.); PARAMETER (e.g., Cells, Incubation, Reagent, etc.); VALUE; DESCRIPTION
1; Enzyme; 3 uL; 40 nM ALOX15 (15hLO-1) enzyme solution dispensed in 1536-well Greiner black, clear bottom plates.
2; Compound; 23 nL; compounds and controls were added.
3; Incubate; 15 min; room temperature.
4; Substrate; 1 uL; 50 uM arachidonic acid (final concentration).
5; Incubate; 30 min; room temperature.
6; Reagent; 4 uL; Fe-XO solution was added to each well.
8; Incubation; 30 min; room temperature
9; Detector; absorbance; Read 1 at 405 nm absorbance using ViewLux (PerkinElmer) CCD imager.
10; Detector; absorbance; Read 2 at 573 nm absorbance using ViewLux (PerkinElmer) CCD imager.
NOTES (numbers refer to sequence above)
1; 40 nM ALOX15 (final concentration) in buffer solution (25 mM Hepes, 0.01% Triton X-100, pH 7.5) was dispensed in columns 1, 2, 5 - 48. Column 1 is neutral (100% activity). Buffer only was dispensed in columns 3 and 4 as no enzyme negative controls. The plates were covered with metal lids with gas-exchange holes.
2; Compounds were pin transferred via a Kalypsys Pin Tool (Wako USA) in column 5 - 48. Control compound was transferred in column 2, titration of nordihydroguaiaretic acid (NDGA, Sigma-Aldrich, N5023) with top concentration of 10 mM in DMSO then 1:2 dilution in duplicate. Dilution factor of 23 nL into 4 uL final assay volume.
3; Covered assay plates were incubated for 15 min at room temperature.
4; Substrate was added to start the reaction; 50 uM arachidonic acid (Sigma-Aldrich, St. Louis, MO) was dispensed throughout the plate.
6; Chromogenic detection reagent solution (divalent iron/xylenol orange, Fe-XO) was added to each well: 200 uM xylenol orange, 300 uM ferrous ammonium sulfate prepared freshly in 50 mM sulfuric acid.
9, 10; Two absorbance readouts were obtained at 405 nm and at 573 nm using a ViewLux high-throughput CCD plate imager (PerkinElmer). The 573 to 405 (Read 2 / Read 1) absorbance ratio was used to compute reaction progress.
On the technique in general: Counterscreens check selectivity or assay interference.
In the case of `O=C(Cc1ccc(Cl)cc1)N1Cc2ccccc2CC2(CCCN2CC2CCNC2)C1` (stereo not given), the “activity change, negative = inhibition” value is -1.25% [at 110 µM].
The result for `c1cnc2nc(C3CCNCC3)[nH]c2c1` reads -13.3%.
As for `COc1ccc(C(CN)N2CCCC2)cc1` (stereo not given), the “activity change, negative = inhibition” value was 1.12%.
Consider `CCN1CCCCC12Cc1ccccc1CN(C(=O)Cc1ccc(OC)cc1)C2` (stereo not given), for which the “activity change, negative = inhibition” value was -13.8% [at 110 µM].
The value for `FC(F)(F)CN1C2CCC1CN(c1cncc(Br)c1)C2` was -17.5% [at 110 µM]; that for `O=C(O)C1=NOC2CN(Cc3cccc(Br)n3)CC12` (stereo not given) was -9.19% [at 146 µM].
Take `CCN1CCCCC12Cc1ccccc1CN(C(=O)Cc1ccccc1)C2` (stereo not given): the “activity change, negative = inhibition” value was 30.9% [at 110 µM].
Take `CNC1CCc2ccccc21` (stereo not given): the “activity change, negative = inhibition” value was -19.7%.
As for `O=C1Nc2ccccc2CN(Cc2ccncc2)C12CCNCC2`, the “activity change, negative = inhibition” value is -28.4% [at 110 µM].
Regarding `CCCCC1CN2CCCC2CN1` (stereo not given), the “activity change, negative = inhibition” value is -19.4%.
On to `O=C1Nc2ccccc2C12CCN(CC1CCCCC1)CC2`, for which the “activity change, negative = inhibition” value is -21.5% [at 146 µM].
The result for `CC1CN2CCCCC2CN1` (stereo not given) reads -4.4% [at 343 µM].
In the case of `COc1ccc(CC(=O)N2Cc3ccccc3CC3(CCCCN3C)C2)cc1` (stereo not given), the “activity change, negative = inhibition” value was 1.23% [at 110 µM].
Regarding `c1ccc(CC2CN3CCCC3CN2)cc1` (stereo not given), the “activity change, negative = inhibition” value was -5.65%.
`CN(C)c1ccc(CN2CCC3(CC2)C(=O)Nc2ccccc23)cc1`: the “activity change, negative = inhibition” value is -21.5% [at 146 µM].
For the compound `O=[S+]1([O-])NC2(CCN(CC3CCOCC3)C2)COc2ccncc21` (stereo not given), the “activity change, negative = inhibition” value is 6.63% [at 110 µM].
On to `CNC(C)c1ccc(Cl)cc1` (stereo not given), for which the “activity change, negative = inhibition” value was -14.3%.
The result for `O=C1NC2(Cc3ccccc31)CN(CC1CC1)C2` reads 9.8%.
With `O=C(O)C1=NOC2CN(Cc3ccccc3)CC12` (stereo not given), the “activity change, negative = inhibition” value is -24.1%.
For the compound `CC(C)C1CN2CCCC2CN1` (stereo not given), the “activity change, negative = inhibition” value was -28.7%.
